Laboratory results from the supplement of paper PMC12636033.
± gives the standard deviation of the averaged measurements. Over roughly 33,000 sequences, “E-score (rank enrichment, -0.5 to 0.5)” has its median near -0.0043; the highest 2% begin near 0.24. This is one part of a sample in which the highest values are shown more often than they occur.

Test system: 2Sp-muMax20 (muMax20 with two 2,6-bis(methyl)pyridine Cys staples)
Test: PBM 8-mer E-score (E-score (rank enrichment, -0.5 to 0.5)); higher = stronger preferential binding
Protocol: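 Protein binding microarray (universal PBM chip covering all 10-mers in fixed probe flanks) with chemically synthesized human Max(13-93) bHLH-LZ analogs (not full-length Max) bearing noncanonical residues (hArg, Tha, Aib, Nle at 65) and aromatic Cys staples. Read-out per 8-mer (and its reverse complement): E-score (rank-based enrichment, -0.5 to 0.5) and Z-score of median probe intensity.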

| Sequence | PBM 8-mer E-score |
| --- | --- |
| CTAAAGCA | 0.0725 ± 0.028 |
| GGTTCTAA | -0.026 ± 0.026 |
| CGAGGAAC | -0.084 ± 0.029 |
| CTCATGAC | 0.0229 ± 0.022 |
| CCCAACAC | 0.00365 ± 0.023 |
| ACCTACAG | 0.0593 ± 0.044 |
| AGGGTATG | 0.178 ± 0.066 |
| GAGTCAAA | -0.0157 ± 0.11 |
| ACCCCGCC | 0.284 ± 0.099 |
| CAACCCCC | -0.196 ± 0.022 |
| ACGTGAAC | 0.0294 ± 0.091 |
| AGCTACGC | 0.0669 ± 0.0082 |
| GCCTTCTA | 0.0133 ± 0.025 |
| GTTCTACA | 0.0307 ± 0.072 |
| AGGGTCTG | -0.168 ± 0.019 |
| CGTGACTA | 0.0126 ± 0.018 |
| ATAGCTAC | 0.204 ± 0.0011 |
| AGCATGAC | 0.243 ± 0.051 |
| CGTAGTTC | -0.126 ± 0.036 |
| AAATACGC | 0.236 ± 0.058 |
| CCGCTGGA | -0.157 ± 0.04 |
| GATAATAA | 0.161 ± 0.11 |
| ATAATATA | 0.194 ± 0.04 |
| GCCGAAGA | -0.0625 ± 0.053 |
| AAACGTGG | 0.0452 ± 0.042 |

| Sequence | PBM 8-mer E-score |
| --- | --- |
| GTGATGCA | 0.186 ± 0.078 |
| ACCAAAGC | 0.0731 ± 0.02 |
| GCCGCCCC | 0.0266 ± 0.044 |
| CCTCAAAG | -0.168 ± 0.0062 |
| GTAATTTA | 0.0251 ± 0.0029 |
| ATTAGAAG | 0.138 ± 0.075 |
| ATGATAGG | 0.00318 ± 0.11 |
| CATGGGGA | 0.124 ± 0.043 |
| CAGCTGGC | 0.00279 ± 0.062 |
| CTTATGCA | 0.0234 ± 0.047 |
| TTCCCCAA | 0.173 ± 0.06 |
| CGTGAAAA | 0.109 ± 0.014 |
| TGATAAAA | 0.145 ± 0.017 |
| ATTATATA | 0.199 ± 0.014 |
| CCGCCGCC | -0.00332 ± 0.019 |
| ACAGTGGC | -0.0719 ± 0.054 |
| GCAACGGA | 0.0572 ± 0.11 |
| ACACAATA | 0.247 ± 0.029 |
| ATATCAGA | 0.0984 ± 0.019 |
| CTCCCCAG | 0.191 ± 0.064 |
| CTGTTTAC | 0.0257 ± 0.014 |
| AGTAGGGC | 0.0658 ± 0.099 |
| GCCGTTCC | -0.21 ± 0.089 |
| GAAATTTC | 0.114 ± 0.052 |
| AAGAATCA | 0.116 ± 0.04 |

| Sequence | PBM 8-mer E-score |
| --- | --- |
| GCTGACCA | -0.0567 ± 0.026 |
| ACAGACGG | -0.07 ± 0.089 |
| GCAGATAC | 0.04 ± 0.079 |
| AGCATGCT | 0.332 ± 0.036 |
| GTGCAGTA | 0.106 ± 0.039 |
| AGAAACAA | 0.23 ± 0.034 |
| ACGTGTTA | 0.352 ± 0.0043 |
| AGTTAATA | 0.138 ± 0.027 |
| CGTCGCGA | 0.00718 ± 0.059 |
| GATGTACA | 0.165 ± 0.009 |
| CGTACGAA | 0.19 ± 0.0087 |
| CTCACGTC | -0.00269 ± 0.06 |
| CCGAGCCG | -0.298 ± 0.03 |
| ACGTATAT | 0.145 ± 0.039 |
| CAAACGGC | -0.18938 ± 4.9e-05 |
| AGGAATAA | 0.0163 ± 0.077 |
| AGAAACCG | -0.0327 ± 0.035 |
| ATTGTATG | 0.135 ± 0.036 |
| AAGAAGCT | -0.12 ± 0.0019 |
| TTAATTAA | 0.303 ± 0.081 |
| TGGGAGAA | 0.0249 ± 0.058 |
| GAGGTACA | -0.0106 ± 0.013 |
| CGACCATC | -0.0509 ± 0.089 |
| CACGTGCC | 0.405 ± 0.0045 |
| ACTGATTA | 0.0334 ± 0.067 |

| Sequence | PBM 8-mer E-score |
| --- | --- |
| ATATTAGA | 0.235 ± 0.012 |
| AGCATGAT | 0.131 ± 0.051 |
| GACATAAC | 0.146 ± 0.026 |
| CGGTCGTC | -0.18 ± 0.017 |
| GTGGGGAA | 0.277 ± 0.027 |
| AGGAATGA | 0.0595 ± 0.018 |
| GTAATCTA | 0.259 ± 0.056 |
| AACGTGGG | 0.1 ± 0.047 |
| CTTTACGA | -0.0477 ± 0.0036 |
| CGCCCAAA | 0.0607 ± 0.014 |
| CACTGTGC | -0.123 ± 0.011 |
| ACGTGCTC | 0.259 ± 0.027 |
| ACTAGAAC | 0.0769 ± 0.048 |
| CTGCAATA | 0.0295 ± 0.0051 |
| CCTGCGAC | -0.0368 ± 0.021 |
| ATGATAGA | 0.079 ± 0.01 |
| ATAACGTG | 0.293 ± 0.018 |
| ATCGTAAG | -0.0242 ± 0.048 |
| ACGAGGTC | 0.0484 ± 0.023 |
| CACCGCGG | -0.121 ± 0.021 |
| GCAATCCC | 0.107 ± 0.035 |
| GTTATAAA | 0.154 ± 0.051 |
| AGCGGGGC | -0.0319 ± 0.078 |
| CTTTCGGA | -0.125 ± 0.009 |
| CGCTTATA | 0.116 ± 0.018 |

| Sequence | PBM 8-mer E-score |
| --- | --- |
| ATCCTCGG | -0.136 ± 0.022 |
| CGGTGATC | -0.15 ± 0.0077 |
| TCTATACA | 0.111 ± 0.0021 |
| AAATAGAC | 0.257 ± 0.0069 |
| CATGATTA | 0.24 ± 0.025 |
| ATGGGGGA | -0.0138 ± 0.082 |
| CTATAGTC | 0.0602 ± 0.045 |
| AAGCATGT | 0.208 ± 0.059 |
| AACACTCC | -0.151 ± 0.012 |
| AGGCGGGA | 0.0612 ± 0.085 |
| AAATGATT | -0.0058 ± 0.064 |
| CTAATTAG | -0.0106 ± 0.077 |
| TACGCTAA | 0.218 ± 0.0075 |
| CATATTAA | 0.247 ± 0.019 |
| GGTATACA | 0.145 ± 0.029 |
| ACTTTTGG | 0.145 ± 0.018 |
| ACGTGTAC | 0.132 ± 0.017 |
| CGTCCCAG | -0.132 ± 0.0026 |
| CTGTGATA | -0.0212 ± 0.031 |
| ACTGAGAT | 0.0783 ± 0.12 |
| AGTGTGTA | 0.0578 ± 0.047 |
| CATGATAC | 0.253 ± 0.048 |
| GAAGCCGA | -0.13 ± 0.0099 |
| CTAATCAG | -0.0147 ± 0.026 |
| CGCCTTCA | -0.00719 ± 0.17 |

| Sequence | PBM 8-mer E-score |
| --- | --- |
| AATATATC | 0.239 ± 0.051 |
| AAAGATAA | 0.218 ± 0.028 |
| GGGATCGA | 0.0419 ± 0.04 |
| CCTCAGGA | -0.147 ± 0.12 |
| AGTAACAT | 0.294 ± 0.018 |
| ATATACTA | 0.285 ± 0.027 |
| AGCATGCC | 0.0906 ± 0.028 |
| ATACAGTG | 0.248 ± 0.065 |
| AGTGTAAT | 0.114 ± 0.14 |
| AACCCCAA | 0.249 ± 0.062 |
| AATGTGGG | 0.246 ± 0.00061 |
| AAGACCCA | 0.0969 ± 0.13 |
| ATTGATTA | 0.124 ± 0.078 |
| AATGCTGA | 0.11 ± 0.11 |
| CCTTGCCA | -0.0434 ± 0.087 |
| ATATATCA | 0.212 ± 0.014 |
| CACAGCGG | -0.125 ± 0.059 |
| TACTACTA | 0.247 ± 0.058 |
| AGATATAG | 0.174 ± 0.0033 |
| ACACCCCA | 0.208 ± 0.015 |
| ATAATCTA | 0.141 ± 0.07 |
| CTGTATCA | -0.0346 ± 0.018 |
| AACCCCAC | 0.136 ± 0.032 |
| AAGACCCC | 0.0259 ± 0.047 |
| ATATAATG | 0.235 ± 0.0039 |

| Sequence | PBM 8-mer E-score |
| --- | --- |
| GTGGTCGA | 0.0711 ± 0.071 |
| AAGCCAGT | -0.0999 ± 0.034 |
| CCCTATCC | -0.0867 ± 0.098 |
| CGTGGGTC | 0.00478 ± 0.056 |
| AGATATAC | 0.146 ± 0.046 |
| GCACGTGA | 0.29 ± 0.034 |
| ATAGTAAA | 0.274 ± 0.033 |
| ACCGGTCC | -0.324 ± 0.028 |
| ACCGGTCG | -0.287 ± 0.03 |
| AGACCGCG | 0.0661 ± 0.0043 |
| CAATGGCG | 0.02 ± 0.0014 |
| AATTTATA | 0.27046 ± 0.00013 |
| CACAGAGC | -0.0473 ± 0.035 |
| ACCTCGGA | -0.233 ± 0.0065 |
| ATATGAAA | 0.219 ± 0.031 |
| ATACCATA | 0.249 ± 0.041 |
| ATAAATAG | 0.191 ± 0.021 |
| AGGGCGGG | 0.311 ± 0.011 |
| ATACAGCA | 0.2373 ± 0.0021 |
| CTTTCCGA | -0.294 ± 0.038 |
| AATAGTAA | 0.238 ± 0.06 |
| ACATAAGT | 0.132 ± 0.017 |
